Compound activity (PubChem)
rCAG binder = molecules binding r(CAG) RNA repeats; inhibition, % at 3 µM; r(CAG) RNA repeat, TO-PRO-1 dye displacement fluorescence; 370,000 compounds, 1.3% hits; AID 651821;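 active means inhibition above the plate cutoff, the mean of all test compounds on that plate plus 3 SD, cut at about 35% in these data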;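 further: 0% = DMSO alone and 100% = 100 µM mitoxantrone as full dye displacement; higher means more dye released from RNA so lower well fluorescence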
MsrA inhibitor = bovine MsrA inhibition; purified bovine MsrA, absorbance read-out; inhibition, % at 15.5 µM; 360,000 compounds, 0.75% hits; in the data active means inhibition above about 4.5%;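 further: 0% = vehicle wells with enzyme and 100% = reference inhibitor wells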
bovine MsrA act = activates bovine MsrA enzyme. AID 602163. purified bovine MsrA, absorbance read-out. 360,000 compounds, 0.3% hits. activation, % at 10.6 µM; in the data active means activation above about 7.5%;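 further: 0% = vehicle and 100% = reference activator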
DAGLB inh = diacylglycerol lipase beta (human) inhibition | Q8NCG7 | HEK293T DAGLB membrane lysate, EnzChek fluorogenic substrate | inhibition, % at 5.17 µM | 340,000 compounds, 0.059% hits; in the data active means inhibition above about 34%;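 further: 0% = enzyme with vehicle and 100% = wells lacking enzyme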
DSG3 Ab inh = inhibitors of pemphigus antibody binding to human desmoglein-3. P32926. 310,000 compounds, 0.48% hits. binding (percent of control), % at 10 µM. DSG3-coupled beads, scFv-anti-DSG3-GFP binding, flow cytometry; active compounds read low. AID 588358;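 active means binding more than 3 SD below its plate's average and above zero; inconclusive means below that plate limit but binding exactly zero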;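 further: hits lower antibody fragment binding to DSG3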
Target sequence (P32926 whole entry, looked up, the tested form may be a part): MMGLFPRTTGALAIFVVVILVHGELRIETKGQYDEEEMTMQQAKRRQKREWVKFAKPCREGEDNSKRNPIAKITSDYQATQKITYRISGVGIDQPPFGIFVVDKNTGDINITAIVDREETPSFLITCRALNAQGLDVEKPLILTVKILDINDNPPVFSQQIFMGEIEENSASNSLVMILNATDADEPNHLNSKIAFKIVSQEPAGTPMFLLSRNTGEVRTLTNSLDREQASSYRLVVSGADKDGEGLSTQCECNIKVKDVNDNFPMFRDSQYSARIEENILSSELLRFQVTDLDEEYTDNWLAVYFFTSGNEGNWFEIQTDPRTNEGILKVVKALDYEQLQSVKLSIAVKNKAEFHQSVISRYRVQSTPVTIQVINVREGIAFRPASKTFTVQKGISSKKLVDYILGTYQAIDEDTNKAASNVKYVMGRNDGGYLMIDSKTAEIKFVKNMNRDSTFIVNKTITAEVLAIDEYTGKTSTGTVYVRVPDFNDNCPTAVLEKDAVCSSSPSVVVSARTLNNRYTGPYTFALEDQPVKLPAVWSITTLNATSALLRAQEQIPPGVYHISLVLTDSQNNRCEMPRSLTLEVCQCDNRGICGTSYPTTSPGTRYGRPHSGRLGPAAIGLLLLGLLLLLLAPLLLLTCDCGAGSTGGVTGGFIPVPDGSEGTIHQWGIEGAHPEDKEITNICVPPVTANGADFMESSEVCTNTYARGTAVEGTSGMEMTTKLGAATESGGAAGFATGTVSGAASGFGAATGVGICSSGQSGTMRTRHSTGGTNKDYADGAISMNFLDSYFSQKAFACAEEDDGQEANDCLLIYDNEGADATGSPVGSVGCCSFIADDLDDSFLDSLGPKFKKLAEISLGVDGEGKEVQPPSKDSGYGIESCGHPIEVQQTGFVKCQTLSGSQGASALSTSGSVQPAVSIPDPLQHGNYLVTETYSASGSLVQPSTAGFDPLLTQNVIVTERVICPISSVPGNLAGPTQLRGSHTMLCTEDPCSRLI
NadD block = blocks S. aureus nicotinate mononucleotide adenylyltransferase; purified NadD enzyme, colorimetric absorbance read-out; inhibition, % at 20 µM; 360,000 compounds, 0.78% hits; in the data active means inhibition above about 26%
rCAG binder conf = r(CAG) RNA repeat binding, confirmation; inhibition, % at 3 µM; TO-PRO-1 dye displacement fluorescence; shares compounds with rCAG binder; 4,300 compounds, 70% hits;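 active means inhibition above a per-plate cutoff, the mean inhibition of sample wells plus 3 SD, cut at about 35% in these data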;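 further: loss of TO-PRO-1 fluorescence as compound displaces dye from 1x1 AA loop RNA; 0% = DMSO only wells and 100% = 100 µM mitoxantrone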
DNA CAG counter = disrupts DNA CAG TO-PRO-1 complex, flagging rCAG hits. shares compounds with rCAG binder. d(CAG) DNA oligo TO-PRO-1 dye displacement, fluorescence. inhibition, % at 3 µM. 4,300 compounds, 94% hits. AID 652068;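 active means inhibition above its plate's cutoff, the mean test-well inhibition plus 3 SD, cut at about 4.8% in these data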;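 further: 0% = DNA dye mix with DMSO and 100% = 100 µM mitoxantrone; hits displace the dye from DNA and so lower well fluorescence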
dCAG dye DR = counter-screen for rCAG binders: inhibitors of DNA CAG TO-PRO-1 complex; 250 compounds, 20% hits; shares compounds with rCAG binder; IC50, µM; DNA CAG/GTC duplex TO-PRO-1 dye displacement fluorescence; in the data active means IC50 below about 10 µM
* hit, by the source's call; ? = inconclusive; . = no result given. Shown are actives, neighbours in structure and some others; about 3.2% of the full set was active somewhere.

SMILES	rCAG binder	MsrA inhibitor	bovine MsrA act	DAGLB inh	DSG3 Ab inh	NadD block	rCAG binder conf	DNA CAG counter	others
COC(=O)c1ccc(N2NC(=O)/C(=C/c3cc(OC)c(OC)c(OC)c3)C2=O)cc1	65*	1	-3	11	115	6	61*	20*
C=C(CCO)C1=CCN(S(=O)C(C)(C)C)[C@H]1CCO (stereo partly specified)	1	0	-10	-2	105	1	.	.
CCN(CC)c1ncnc2c1ncn2[C@H]1CN(C2CCCC2)C[C@@H](CO)O1	-2	1	-9	.	.	-1	.	.
CCOc1ccc2nc(NS(=O)(=O)c3ccc4c(c3)n(C)c(=O)n4C)sc2c1	44*	-1	0	4	89	7	26	8.3*
CCc1ccc(NC(=O)/C(C#N)=C/c2cn(CC(=O)O)c3ccccc23)cc1	36*	3	-4	3	101	10	21	5.9*
CCOC(=O)c1ccc(/C=C2/C=C(c3ccccc3)N(c3ccc(Cl)c(C(=O)O)c3)C2=O)cc1	61*	0	-6	10	133	29	70*	32*
CCOC(=O)C1Nc2ccc(C(=O)O)cc2C2C=CCC12 (stereo unspecified)	61*	-1	4	-1	106	5	23	5.4*
O=C(N/N=C/c1cc(Br)cc([N+](=O)[O-])c1O)c1ccc(NC(=O)c2ccc(F)cc2)cc1	43*	-1	-2	17	90	54*	78*	41*
CCc1nnc(NS(=O)(=O)c2ccc(NC(=O)/C=C/c3ccc(F)cc3)cc2)s1	73*	1	-3	7	88	3	50*	20*
NS(=O)(=O)c1ccc(N/N=C/c2ccc(O)c(O)c2O)c([N+](=O)[O-])c1	55*	2	-8	17	28	9	76*	38*
O=[N+]([O-])c1ccc(CN2CCN(c3ccc(Cl)cc3)CC2)o1	-3	1	-4	-3	99	-6	.	.
COc1ccc(C(=O)NC(C)Cc2c[nH]c3ccccc23)cc1 (stereo unspecified)	2	0	2	-2	105	3	.	.
O=C(O)CCN1C(=O)/C(=C\c2cccc(Oc3ccccc3)c2)SC1=S	62*	4	-5	19	89	17	78*	35*
O=S1(=O)c2ccc(Br)cc2OC[C@@H](Cc2ccccc2)N1Cc1cn(Cc2ccc(C(F)(F)F)cc2)nn1	5	.	.	.	.	.	.	.
Cc1ccc(-c2n[nH]c(=S)n2/N=C/C=C\c2ccccc2[N+](=O)[O-])cc1	35*	3	1	0	107	24	33	11*
CCN(c1ccccc1C)S(=O)(=O)c1nnc(NC(=O)c2ccco2)s1	41*	3	-3	9	96	1	26	6.9*
O=C(Nc1ccc(O)cc1C(=O)O)c1ccc2c(c1)C(=O)N(Cc1ccco1)C2=O	73*	1	-2	10	117	-1	86*	50*
CCOC(=O)[C@@]12CCC3=C1N(CCC3)C(=O)[C@H](CC(=O)N1CCN(C(=O)C3CC3)CC1)C2	2	.	.	.	.	.	.	.
Cc1cc2[nH]c(=O)c(=O)[nH]c2cc1S(=O)(=O)N1CCN(c2cccc(Cl)c2)CC1	23	1	-8	6	106	23	.	.
Cc1cccnc1Nc1nc(-c2ccc(O)c(O)c2)cs1	38*	-1	2	9	85	2	54*	19*
O=S(=O)(O)c1cccc2cccc(Nc3ccccc3)c12	47*	2	-7	13	96	4	64*	25*
COc1ccccc1NC(=O)c1ccc(NS(=O)(=O)c2ccc(F)c(Cl)c2)cc1	44*	0	-7	2	103	-5	54*	14*
Cc1cc(C(=O)O)ccc1-n1c(C)cc(/C=C(/C#N)C(=O)Nc2ccccc2)c1C	16	3	-5	.	105	-1	.	.
O=C(c1cc(Cl)cc(Cl)c1)N1CCC(Oc2cccnc2)CC1	-2	.	.	.	.	.	.	.
CC(C)(C)N(Cc1cn(Cc2ccccc2)nn1)S(=O)(=O)c1ccc(N2CCCCC2)cc1Br	5	.	.	.	.	.	.	.
SMILES	rCAG binder	MsrA inhibitor	bovine MsrA act	DAGLB inh	DSG3 Ab inh	NadD block	rCAG binder conf	DNA CAG counter	others
O=C(O)c1cccc(S(=O)(=O)Nc2ccc3oc(=O)sc3c2)c1	42*	0	3	-1	106	0	7	2
CC(C)=CCc1c2c(c3occ(-c4ccc(O)c(O)c4)c(=O)c3c1O)C=CC(C)(C)O2	47*	0	0	8	90	15	43*	28*
O=c1cc(-c2ccccc2)[nH]n1-c1ccccc1	59*	0	-2	18	109	5	8	3
O=C(Cc1cccs1)N/N=C\c1ccc([N+](=O)[O-])s1	3	4	6	4	94	2	.	.
Cc1ccc2nc(NC(=O)c3cccc(-c4cc5ccccc5oc4=O)c3)sc2c1	2	-1	.	.	.	.	.	.
NS(=O)(=O)c1cccc(Nc2nc3ccccc3nc2NS(=O)(=O)c2ccc(Cl)cc2)c1	90*	1	-1	8	133	8	89*	68*
C=CCN1C(=O)C(CC(=O)O)SC1=Nc1ccc(N=Nc2ccccc2)cc1 (stereo unspecified)	55*	4	-12	17	89	1	37*	8.8*
O=C(Cc1ccc(Cl)cc1)Nc1cccc(C(=O)Nc2ccccc2C(=O)O)c1	74*	0	0	9	93	-3	64*	24*
CCn1c(SCC(=O)N/N=C/C=C/c2ccco2)nnc1-c1ccccc1	-1	3	-11	0	90	6	.	.
Cc1cccc(Nc2nnc(SCC(O)=C(C#N)c3nc4ccccc4[nH]3)s2)c1	42*	2	-7	7	91	24	48*	24*
O=C(O)CC(Cc1ccc(Cl)cc1)C(=O)Nc1cc(Cl)ccc1Cl (stereo unspecified)	40*	2	3	3	118	4	27	4
O=C(Nc1ccc(Oc2ccccc2)cc1)C1CCCN1S(=O)(=O)c1cccc2cccnc12 (stereo unspecified)	4	.	.	.	.	.	.	.
O=C(Nc1nc(-c2ccco2)c(-c2ccco2)s1)c1cnccn1	44*	2	.	.	.	.	22	13*
COc1cccc(NC(=O)NC2CCCCN(Cc3ccc(C)cc3)C2=O)c1 (stereo unspecified)	3	.	.	.	.	.	.	.
O=c1cc(CN2CCCCC2)c2ccccc2o1	2	0	-1	.	.	-7	.	.
Cc1cc(NC(=O)c2cc(-c3ccccc3Cl)nc3ccccc23)no1	7	-1	-1	-1	106	-11	.	.
